Pf growth 48h: inhibits P. falciparum growth in the first generation, 48 h; P. falciparum luciferase growth in erythrocytes, 48 h; Potency, µM (highest dose often 28.7 µM), inactives show at the top dose activity change, negative = inhibition, usual class: inhibitors; 310,000 tested, 5.9% active; also: potency is read from the fitted curve at half-maximal effect; % is scaled to controls: 0 for no effect and ±100 for the full control effect
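Here the parasites carry a stable luciferase gene and grow inside erythrocytes in Albumax-based RPMI medium with compound for one erythrocytic cycle. Activity is scored as loss of luminescent signal.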
Pf growth 96h: P. falciparum growth inhibition at 96 hours | P. falciparum luciferase reporter growth, 96 h | Potency, µM (highest dose often 28.7 µM), for inactives: at the highest dose activity change, negative = inhibition, most hits filed as inhibitors | 320,000 tested, 6.9% active | AID 504834; also: potency is read from the fitted curve at half-maximal effect; % is scaled to controls: 0 for no effect and ±100 for the full control effect
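Parasite growth measured via integrated firefly luciferase reporter in P. falciparum. Infected erythrocytes at 2% hematocrit, 0.05% parasitemia final were treated 96 hours at 37 C under 5% CO2, and luminescence was read.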
Lassa entry inh: inhibitors of Lassa virus binding or cell entry | Lassa virus pseudotype entry inhibition, cell reporter | 300,000 tested, 1.2% active | Potency, µM (top dose mostly 37.9 µM), for the others: top-dose activity change, negative = inhibition, most hits filed as inhibitors; calls by dose curve; tested in HEK293 cells; also: potency is read from the fitted curve at half-maximal effect; % is scaled to controls: 0 for no effect and ±100 for the full control effect; nearly all actives have a fitted effect of over 50% in size
MARV entry inh: Marburg virus entry inhibition | Marburg virus pseudotyped entry inhibition, cell reporter | Potency, µM (top dose mostly 37.8 µM), without a hit: at the top dose activity change, negative = inhibition, hits mostly inhibitors | 300,000 tested, 1.8% active; calls by dose curve; tested in HEK293 cells; also: potency is read from the fitted curve at half-maximal effect; % is scaled to controls: 0 for no effect and ±100 for the full control effect
Cycloheximide cs: counter-screen for Shiga toxin inhibitors: cycloheximide protein synthesis inhibition; cell reporter, cycloheximide protein synthesis inhibition counterscreen; max response, %; 300,000 tested, 12% active; in the data active = max response mostly above about 13%, no sharp cut-off; inactive = mostly below about 14%; also: read at 38.3 µM for the half of the compounds with a filed dose; 0% is about no effect
Shiga toxin inh: inhibitors of Shiga toxin in Vero cells. inhibition, % at 38.7 µM. Vero cells, Shiga toxin protein synthesis inhibition reporter. 290,000 tested, 9.2% active. AID 2315; in the data active = inhibition mostly above about 28%, no sharp cut-off; inactive = mostly below about 43%; also: 0% is about no effect
The depositor's hits bear a star; ? = inconclusive; / = no result shown; [ ] = remark or other dose. Sampled rows, rich in hits. Any-hit rate of the full collection: about 19%. Unless noted, calls follow the shape of the dose curve; as a rule, active = well fitted inhibition curve with a large enough effect; inconclusive = small, poorly fitted or top-dose-only effect, or another doubt; inactive = no such curve, though single readings can be large or run the other way.

SMILES	Pf growth 48h	Pf growth 96h	Lassa entry inh	MARV entry inh	Cycloheximide cs	Shiga toxin inh
Cc1cc(C(=O)Nc2nnc(C3CCCCC3)s2)cs1	109.4%	-0.4%	28.9%[14.3 µM]	?	38.1*	62.5
Cc1ccccc1Cn1ccc(=NCc2ccccc2)cc1	0.738µM*	0.329µM*	11.1%	12.2%[46.1 µM]	-1.7	2.3
O=C1C2C3CCC(CC3)C2C(=O)N1c1ccccc1 (centres undefined)	-18.1%	1.0%	-9.5%[46.1 µM]	6.2%[46.1 µM]	-0.7	-8.1
COc1cc(CNc2ccc(N3CCCC3)cc2)ccc1OCc1ccccc1F	?	?	14.6%	-27.2%	63.5*	173.0*
Cc1ccnc2nc(C(=O)Nc3nc4ccccc4s3)nn12	82.7%	139.5%	?	?	44.7*	62.0*
CC(C)c1ccc(OCC(=O)NNC(=O)c2cnccn2)cc1	?	10.4µM*	8.9%	18.7%[46.1 µM]	2.9	23.7
COc1ccccc1NS(=O)(=O)c1cc(NC(=O)c2cc(F)c(F)c(F)c2F)ccc1N1CCOCC1	/	/	-13.9%[46.1 µM]	?	/	/
CC(C)COc1ccc(C(=O)OCCN2CCCCC2)cc1	7.6%	32.3%	?	?	10.3	37.1*
CC(=O)Nc1nc(CC(C)C)cc(-c2ccccc2)c1C#N	-4.4%	4.7%	1.5%[46.1 µM]	-1.9%[46.1 µM]	-3.1	-6.8
Cc1noc(C)c1COc1ccccc1C(=O)N1CCN(S(=O)(=O)c2cccc(Cl)c2)CC1	?	-25.1%	-2.8%	-29.9%	/	/
COC(=O)c1[nH]c2cccc(Cl)c2c1NC(=O)CN1CCCCC1C (centres undefined)	?	4.15µM*	-15.0%	?	-1.8	-10.3
Nc1[nH]c(=O)[nH]c(=O)c1N=Nc1ccccc1Cl	-6.3%	40.8%	/	/	16.8	13.6
COc1ccc2nc3cc(Cl)ccc3c(Nc3cc(C(C)C)c(O)cc3C)c2c1	0.0208µM*	0.0657µM*	?	11.2µM*	7.7	27.1*
CC1=[N+](CC(=O)c2ccccc2)CCn2cccc21	?	25.4%	14.4%[46.1 µM]	?	33.7*	58.4*
CCn1c(-c2ccccc2)csc1=Nc1ccc(O)cc1	29.3%	?	?	-25.5%	47.9*	81.5*
O=C(NCCN1C(=O)S/C(=C\c2cccnc2)C1=O)c1ccc([N+](=O)[O-])s1	-10.7%	51.4%	13.4%	?	/	/
COc1ccc(C(C)=O)cc1CSc1ccc2c(c1)OCCO2	-10.1%	-16.4%	-10.0%[46.1 µM]	-18.0%[46.1 µM]	15.5	27.6
O=C(c1cc(-c2ccccc2)nc2ccccc12)N1CCN(c2ccccc2O)CC1	14.7µM*	9.28µM*	-23.1%	?	15.3*	46.5*
COC(=O)c1ccc(NC(=O)CN2C(=O)CCc3cc(S(=O)(=O)N4CCCCC4)ccc32)cc1	/	/	2.1%[46.1 µM]	/	/	/
COc1ccc([N+](=O)[O-])cc1N(CC(=O)NC1CCCCC1)S(C)(=O)=O	3.6%	-29.1%	3.1%	6.4%[46.1 µM]	-2.2	-5.0
COC(=O)c1cccnc1-n1c(=O)c2cccnc2n(CC(=O)Nc2ccc(Br)cc2)c1=O	?	35.5%	/	/	-6.8	-16.3
Cc1nc(N)ncc1C(=O)Nc1ccccc1	31.6%	90.4%	12.7%[46.1 µM]	4.3%[46.1 µM]	-5.2	-5.0
Cc1ccc(-c2nn(-c3ccccc3)cc2C=O)o1	176.4%	63.2%	?	?	50.9*	112.5*
COc1ccc(C(=O)NCc2ccc(-c3nc4ccccc4s3)cc2)cc1	78.8%	34.9%	-2.1%	4.6%	44.3*	43.8
NNC(=O)CCS(=O)(=O)c1ccc2ccccc2c1	-15.2%	?	14.8%	-0.9%	-1.1	2.0
SMILES	Pf growth 48h	Pf growth 96h	Lassa entry inh	MARV entry inh	Cycloheximide cs	Shiga toxin inh
CCOc1ccc(OCc2ccc(C(=O)Nc3cccnc3)o2)cc1	11.7µM*	9.28µM*	?	?	30.7*	157.8*
Cn1cc(CNC(=O)Nc2ccc3c(c2)OCO3)cn1	54.0%	-3.1%	14.5%	5.8%	14.8*	26.7
COc1ccc(/C(C)=N/NC(=O)c2ccc(N(C)C)cc2)cc1	?	0.586µM*	?	29.3%	8.5	23.2
COc1ccc(-c2cc3ccccc3n2CC(O)Cn2nc(C)cc2C)cc1 (centres undefined)	2.33µM*	0.2%	-22.2%	?	30.2	-6.3
Cc1[nH]c(=O)c(C(=O)c2cc(Cl)ccc2O)cc1C(=O)O	34.0%	32.3%[5.75 µM]	0.0%[46.1 µM]	7.8%[46.1 µM]	-1.4	29.1
Cc1nn(C)c(C)c1CNC(=O)Nc1ccc(Cl)cc1	241.5%	-4.7%	-3.7%	?	72.6*	145.2*
Nc1ccc(O)cc1C(=O)OCC(=O)C12CC3CC(CC(C3)C1)C2	?	-11.3%	11.4%	27.6%	20.0	42.4
Cc1ccc(-c2csc(NC(=O)c3ccccc3F)c2C(=O)O)cc1	37.1%	89.7%	/	/	39.3*	100.2*
COc1ccc([N+](=O)[O-])c(OC)c1C(=O)Nc1ccc(F)cc1F	18.2%	74.2%	-10.1%[46.1 µM]	?	-2.5	5.0
Cc1ccc(S(=O)(=O)CCC(=O)Nc2ccccc2N2CCCC2)cc1	-27.1%	-2.0%	/	/	/	/
Cc1c(NC(=O)c2cc(-c3ccco3)on2)c(=O)n(-c2ccccc2)n1C	0.6%	?	6.6%	1.1%	-2.2	22.2
COC(=O)c1ccc(COC(=O)Cc2n[nH]c(=O)c3ccccc23)cc1	0.0%	0.0%	?	-27.7%[46.1 µM]	26.9*	26.6
CCn1cc(CCCC(=O)NCc2ccc(OC)cc2)c2ccccc21	2.33µM*	5.0%	/	/	8.9	-1.0
CN(CC(=O)NCC1CCCCC1)S(=O)(=O)c1ccc(Cl)cc1	-1.6%	13.8%	1.5%	6.8%	-5.4	-1.9
Cc1c(OCC(=O)NCc2ccccn2)ccc2c3c(c(=O)oc12)CCCC3	?	?	/	/	-3.7	-0.5
CCOc1ccc(-c2nnc(SCC(=O)Nc3ccc4c(c3)c3ccccc3n4CC)n2N)cc1	-44.3%	?	?	11.6µM*	3.5	16.7
Cc1ccccc1NC(=O)/C=C/c1cccs1	306.1%	259.0%	-3.0%	?	27.5*	70.2*
COc1ccc(OC)c2sc(NC(=O)c3ccc(Cl)s3)nc12	/	49.9%	/	/	4.1	5.1
COc1nc(N)nc(N2CCOCC2)n1	5.2%	-93.7%	7.4%	0.5%	-3.0	-18.7
CCOc1ccc(NC(=O)Cn2nc(Cc3ccncc3)c3ccccc3c2=O)cc1	/	/	17.4%[46.1 µM]	?	/	/

Compound activity: PubChem, National Center for Advancing Translational Sciences (NCATS)
